Inconclusive results are not listed. The source made the active and inactive calls. Unless noted, calls come from the whole dose curve; as a rule, active = well fitted curve in the direction sought with a large enough effect in the repeat runs; inconclusive = weak or mixed curves; inactive = no such curve, though single readings can be large; an effect the other way counts as inactive or inconclusive.

Experiment [1] is described as follows: qHTS assay to identify small molecule agonists of the peroxisome proliferator-activated receptor delta (PPARd) signaling pathway - cell viability counter screen (AID 743211). Note: nearly all actives have a fitted effect of over 55% in size. Note: potency is the fitted concentration of half-maximal effect. Put shortly:
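Tox21 library compounds, delivered in DMSO, were incubated 17 h with PPARd-bla HEK293H cells; cytotoxicity was taken from CellTiter-Glo luminescence read 30 min after reagent addition.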
Background: qHTS replaces the single test concentration by a dilution series.

Experiment [2] addresses Peroxisome proliferator-activated receptor delta (Homo sapiens) (UniProt Q03181). In words: qHTS assay to identify small molecule agonists of the peroxisome proliferator-activated receptor delta (PPARd) signaling pathway (AID 743212; calls by dose curve). Put shortly: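 Tox21 library screened in GeneBLAzer PPARd UAS-bla HEK293H cells. After compound treatment at 37 C, a FRET-based beta-lactamase substrate was applied for 2 h and fluorescence recorded.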

The target is the same in experiment [3]. Briefly: qHTS assay to identify small molecule antagonists of the peroxisome proliferator-activated receptor delta (PPARd) signaling pathway (AID 743215; active = well fitted inhibition curve with a large enough effect in the signal ratio in the repeat runs, not every such curve was filed as active; the % refers to the signal ratio;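 note: cells stimulated with agonist L165041 at 300 nM final during compound exposure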; note: potency is the fitted concentration of half-maximal effect). In a few lines: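 Here, a reporter line (HEK293H, beta-lactamase under a UAS) measures PPARd signaling. Compounds are tested against agonist L165041 at 300 nM final concentration over 17 h at 37 C, with fluorescence read after substrate.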

Experiment [4] is described as follows: qHTS assay to identify small molecule agonists of the farnesoid-X-receptor (FXR) signaling pathway - cell viability counter screen (AID 743218). Note: nearly all actives have a fitted effect of over 45% in size. Note: potency is the fitted concentration of half-maximal effect. Put shortly:
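Quantitative HTS counter screen measuring ATP-based viability via CellTiter-Glo luminescence in HEK 293T cells carrying a UAS-driven beta-lactamase reporter, after 16 h compound exposure at 37 C.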

The nature of experiment [5]: qHTS assay to identify small molecule antagonists of the farnesoid-X-receptor (FXR) signaling pathway - cell viability counter screen (AID 743221; active = well fitted cell-killing curve with a large enough effect in the repeat runs, not every such curve was filed as active; note: nearly all actives have a fitted effect of over 50% in size). Put shortly: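 Cytotoxicity is taken from ATP luminescence (CellTiter-Glo, 30 min, room temperature) in FXR-bla HEK 293T cells previously incubated 16 h at 37 C with compound and chenodeoxycholic acid at 50 uM final.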
For experiment [6], the target named is Vitamin D3 receptor (Homo sapiens) (UniProt P11473). Briefly: qHTS assay to identify small molecule agonists of the vitamin D receptor (VDR) signaling pathway (AID 743222; calls by dose curve). Put shortly:
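Tox21 cell reporter format: VDR-bla line, 16 h compound exposure in 5% CO2 at 37C, then fluorescence intensity after 2 h with LiveBLAzer B/G FRET substrate.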

The target is the same in experiment [7]. Briefly: qHTS assay to identify small molecule antagonists of the vitamin D receptor (VDR) signaling pathway (AID 743223; active = well fitted inhibition curve with a large enough effect in the signal ratio in the repeat runs, not every such curve was filed as active; the % refers to the signal ratio). Put shortly:
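Quantitative HTS in VDR-bla reporter cells stimulated with 1alpha,25-dihydroxyvitamin D3, 3 nM final. Compound exposure 16 h, 37C, 5% CO2. Read-out: beta-lactamase FRET substrate fluorescence, 2 h RT.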

Experiment [8] in a line: qHTS assay to identify small molecule antagonists of the peroxisome proliferator-activated receptor delta (PPARd) signaling pathway - cell viability counter screen (AID 743213). Note: nearly all actives have a fitted effect of over 50% in size. Note: potency is the fitted concentration of half-maximal effect. Put shortly: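 Same-well viability: cells pre-incubated 5 h, dosed with compound plus 300 nM L165041, kept 17 h at 37 C, FRET substrate 2 h RT, then CellTiter-Glo 30 min RT and luminescence.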
For experiment [9], the target named is Bile acid receptor (Homo sapiens) (UniProt Q96RI1). Briefly: qHTS assay to identify small molecule antagonists of the farnesoid-X-receptor (FXR) signaling pathway (AID 743217; active = well fitted inhibition curve with a large enough effect in the signal ratio in the repeat runs, not every such curve was filed as active; the % refers to the signal ratio). In a few lines:
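Test compounds are pin-transferred onto FXR-bla HEK 293T cells, then chenodeoxycholic acid is added at 50 uM final. After 16 h at 37 °C, LiveBLAzer B/G substrate is applied for 2 h at room temperature and fluorescence read.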

The target is the same in experiment [10]. Briefly: qHTS assay to identify small molecule agonists of the farnesoid-X-receptor (FXR) signaling pathway (AID 743220; active = well fitted activation curve with a large enough effect in the signal ratio in the repeat runs, not every such curve was filed as active; the % refers to the signal ratio; note: potency is the fitted concentration of half-maximal effect). Put shortly:
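FXR-UAS-bla HEK 293T cells carrying a UAS-driven beta-lactamase reporter were plated for 5 h at 37C/5% CO2, then exposed to DMSO-dissolved Tox21 10K compounds for 16 h at 37C. A LiveBLAzer B/G FRET substrate was loaded for 2 h at room temperature before fluorescence reading.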

Chain of Bile acid receptor (Homo sapiens) (Q96RI1 whole entry, looked up): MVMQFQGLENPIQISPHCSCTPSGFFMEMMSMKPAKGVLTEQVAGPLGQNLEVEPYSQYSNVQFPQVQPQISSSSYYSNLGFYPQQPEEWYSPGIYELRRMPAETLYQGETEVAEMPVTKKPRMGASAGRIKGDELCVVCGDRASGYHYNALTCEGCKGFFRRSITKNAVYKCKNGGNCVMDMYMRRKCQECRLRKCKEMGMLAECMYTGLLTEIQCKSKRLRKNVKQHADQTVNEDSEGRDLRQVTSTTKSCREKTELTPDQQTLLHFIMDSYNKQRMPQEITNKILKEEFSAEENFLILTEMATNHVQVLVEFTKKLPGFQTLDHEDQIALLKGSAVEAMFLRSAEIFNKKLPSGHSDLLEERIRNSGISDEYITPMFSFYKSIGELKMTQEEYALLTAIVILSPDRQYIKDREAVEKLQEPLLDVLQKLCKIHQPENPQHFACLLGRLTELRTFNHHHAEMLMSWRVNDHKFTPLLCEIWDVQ
Chain of Peroxisome proliferator-activated receptor delta (Homo sapiens) (Q03181 whole entry, looked up): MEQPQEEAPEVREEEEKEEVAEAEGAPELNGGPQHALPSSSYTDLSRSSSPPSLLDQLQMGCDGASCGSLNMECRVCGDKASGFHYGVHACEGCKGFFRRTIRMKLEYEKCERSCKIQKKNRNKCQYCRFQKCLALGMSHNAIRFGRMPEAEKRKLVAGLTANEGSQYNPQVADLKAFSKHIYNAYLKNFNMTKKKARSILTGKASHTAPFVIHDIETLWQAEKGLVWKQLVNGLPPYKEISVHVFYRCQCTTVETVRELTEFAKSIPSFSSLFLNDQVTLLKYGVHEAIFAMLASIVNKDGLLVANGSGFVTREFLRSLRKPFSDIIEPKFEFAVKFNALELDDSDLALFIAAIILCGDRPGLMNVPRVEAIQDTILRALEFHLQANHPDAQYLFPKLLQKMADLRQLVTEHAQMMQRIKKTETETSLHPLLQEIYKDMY
Chain of Vitamin D3 receptor (Homo sapiens) (P11473 whole entry, looked up): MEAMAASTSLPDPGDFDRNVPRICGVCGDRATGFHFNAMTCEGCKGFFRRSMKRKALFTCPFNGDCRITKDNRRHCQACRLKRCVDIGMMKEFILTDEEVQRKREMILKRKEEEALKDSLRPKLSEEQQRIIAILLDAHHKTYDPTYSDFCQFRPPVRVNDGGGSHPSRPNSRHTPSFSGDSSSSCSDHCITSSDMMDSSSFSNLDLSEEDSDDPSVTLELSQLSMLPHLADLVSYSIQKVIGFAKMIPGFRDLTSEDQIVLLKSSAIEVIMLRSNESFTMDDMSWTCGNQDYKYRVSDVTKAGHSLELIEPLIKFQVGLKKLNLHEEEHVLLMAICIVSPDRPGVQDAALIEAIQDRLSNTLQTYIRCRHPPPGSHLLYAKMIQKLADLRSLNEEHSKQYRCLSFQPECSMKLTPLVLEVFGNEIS

For the molecule `CCCCCCCCCCO[C@@H]1O[C@H](CO)[C@@H](O)[C@H](O)[C@H]1O`, the Potency result in experiment [1], in [2], in [3], in experiment [4], in [5] and in [6] was “inactive” each time. Besides, the molecule was classed as inactive in [7].
As for `CCn1cc(C(=O)O)c(=O)c2cnc(N3CCNCC3)nc21`, the Potency result in experiment [1], in experiment [8], in experiment [9], in [4], in experiment [10] and in experiment [5] was “inactive” throughout.
For `CC(COCCO)OCCO` (configuration not stated), the Potency entry in experiment [1], in [8], in experiment [9], in [4], in experiment [10] and in experiment [5] was “inactive” in each case. Moreover, in experiment [6], the Potency entry was “inactive”. Also, in [7], the molecule was classed as inactive.
For the molecule `C[C@H]1C[C@H]2[C@@H]3CCC4=CC(=O)C=C[C@]4(C)[C@@]3(Cl)[C@@H](O)C[C@]2(C)[C@@]1(O)C(=O)CO`, the Potency entry in experiment [1], in [2], in experiment [3], in experiment [4], in experiment [5] and in experiment [6] was “inactive” in each case. In addition, in experiment [7], the molecule was classed as inactive.
Regarding `CCCCCCCCCCCCCCOS(=O)(=O)O`, the Potency in experiment [1] was 43.6 µM (active); in experiment [8], 43.6 µM (active); in experiment [4], 54.9 µM (active). Further, the Potency entry in [3] and in experiment [6] was “inactive” in each case. For the same molecule, the molecule was called inactive in [7].
Regarding `CCCC(=O)Nc1ccc(O)c(C(C)=O)c1`, the Potency result in experiment [1], in experiment [2], in experiment [3], in [4] and in experiment [5] was “inactive” each time.
Turning to `Nc1c(CC(=O)O)cccc1C(=O)c1ccc(Br)cc1`, the Potency entry in experiment [1], in [8], in experiment [3], in [9], in [4] and in experiment [10] was “inactive” in each case. Also, the Potency entry in experiment [5] was “inactive”.
For `Cc1cc(C(=O)O)ccc1[N+](=O)[O-]`, the Potency entry in [1], in experiment [2], in experiment [3], in experiment [4] and in [6] was “inactive” in each case.
Consider `CN(Cc1ccc(C(C)(C)C)cc1)Cc1cccc2ccccc12`, for which the Potency was 29.8 µM (active) in experiment [1] and 23.7 µM (active) in [8]. The Potency result in experiment [3], in [10] and in [6] was “inactive” each time. Further, the molecule was called inactive in [7].
Turning to `CCC(C)O` (configuration not stated), the Potency entry in [1], in experiment [8], in experiment [9], in experiment [4], in experiment [10] and in experiment [5] was “inactive” each time. Moreover, the Potency result in experiment [6] was “inactive”.
As for `CCOC(=O)NCCOc1ccc(Oc2ccccc2)cc1`, the Potency result in [1], in experiment [2], in experiment [9], in [10], in experiment [5] and in [6] was “inactive” in each case. The molecule was classed as inactive in experiment [7].
As for `O=C(O)c1nc(Cl)c(Cl)c(Cl)c1Cl`, the Potency result in experiment [1], in experiment [2], in experiment [3], in experiment [4] and in experiment [5] was “inactive” in each case.
As for `CCN(CC)CCNc1ccc(CNC=O)c2sc3ccc(OC)cc3c(=O)c12`, the Potency in experiment [1] was 30.9 µM (active); in experiment [3] it was 15.5 µM (active); in experiment [4], 4.9 µM (active); in [10], 6.92 µM (active). In addition, the Potency entry in [2] and in experiment [6] was “inactive” each time.
With `CC(C)=CCC/C(C)=C/CC/C(C)=C/CO`, in experiment [1], the Potency is 38.9 µM (active). Further, the Potency result in experiment [8], in experiment [3], in experiment [4], in experiment [5] and in [6] was “inactive” in each case. The call in experiment [7] was inactive.
Turning to `NS(=O)(=O)c1ccc(N2CCCCS2(=O)=O)cc1`, the Potency entry in experiment [1], in experiment [8], in experiment [9], in [4], in experiment [10] and in experiment [5] was “inactive” each time. Also, the Potency entry in [6] was “inactive”. The result in experiment [7] was inactive.
Regarding `NCC(=O)CCC(=O)O`, the Potency result in experiment [1], in [8], in [9], in experiment [4], in experiment [10] and in experiment [5] was “inactive” each time. Besides, the Potency result in experiment [6] is “inactive”. Further, the call in experiment [7] was inactive.
On to `CCCCCCCC/C=C\CCCCCCCC(=O)OCC`, for which the Potency entry in experiment [1], in experiment [2], in experiment [4], in [5] and in experiment [6] was “inactive” each time. Further, the molecule was classed as inactive in experiment [7].
Turning to `CCCOC(C(=O)OC1CCN(C)CC1)(c1ccccc1)c1ccccc1`, the Potency entry in [1], in [2], in [3], in [9] and in experiment [6] was “inactive” each time.
Consider `CC(C)(C)Cl`, for which the Potency entry in experiment [1], in [8], in [9], in experiment [4], in experiment [10] and in experiment [5] was “inactive” in each case. Further, the Potency result in experiment [6] is “inactive”. Moreover, the molecule was called inactive in [7].
Take `CCCCCCCCCOS(=O)(=O)O`: the Potency entry in experiment [1], in [8], in [3], in [4], in experiment [5] and in experiment [6] was “inactive” each time.
`COc1ccc2cccc(CCNC(C)=O)c2c1`: the Potency entry in [1], in experiment [8], in experiment [4], in experiment [5] and in [6] was “inactive” in each case. Moreover, in experiment [7], the molecule was called inactive.
On to `C[N+]1(CC2COC(c3ccccc3)(C3CCCCC3)O2)CCCCC1` (configuration not stated), for which the Potency entry in experiment [1], in experiment [8], in experiment [4] and in experiment [5] was “inactive” throughout.
Consider `COc1ccc(C(=O)N2CCN(CC(=O)N3CCOCC3)CC2)cc1`, for which the Potency entry in [1], in [8], in experiment [4], in [5] and in [6] was “inactive” each time. In addition, the call in experiment [7] was inactive.
On to `COc1ccc(C(=O)Nc2nc3ccccc3c(NCc3ccccc3)c2C#N)cc1`, for which the Potency result in experiment [1], in [8], in [4], in experiment [10] and in experiment [5] was “inactive” in each case.
In the case of `CCCCCC[C@@H](O)C/C=C\CCCCCCCC(=O)OC`, the Potency entry in experiment [1], in experiment [8], in experiment [4], in [5] and in [6] was “inactive” throughout.
`CC1=CC=C(C(C)C)CC1`: the Potency result in [1], in experiment [8], in experiment [4] and in [5] was “inactive” in each case.
For the molecule `CCCCO`, the Potency result in [1], in [8], in experiment [9], in experiment [4], in [5] and in experiment [6] was “inactive” each time. Besides, the molecule was classed as inactive in [7].
Take `CCC(=O)O[C@]1(C(=O)CCl)[C@@H](C)C[C@H]2[C@@H]3CCC4=CC(=O)C=C[C@]4(C)[C@@]3(F)[C@@H](O)C[C@@]21C`: the Potency result in [1], in experiment [8], in experiment [4], in [5] and in experiment [6] was “inactive” in each case.

Source of the values: PubChem BioAssay (Tox21).
